The nature of test [1]: NCI Yeast Anticancer Drug Screen. Data for the rad50 strain (AID 155).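 Also: 0% = growth of vehicle-only cultures of the same strain.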 The conditions noted are these: S. cerevisiae rad50 strain growth inhibition, active compounds read high. An outline of the steps:
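Yeast carrying a defined DNA repair defect were exposed to test compounds, and growth was compared with vehicle-treated controls to give percent inhibition.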

A short description of test [2]: NCI Yeast Anticancer Drug Screen. Data for the mec2-1 strain (AID 157). Particulars: S. cerevisiae mec2-1 strain, active compounds read high. The method, boiled down:
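Each compound was tested on mec2-1 yeast, a strain altered in DNA damage repair or cell cycle control. Growth inhibition is reported relative to vehicle.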

The nature of test [3]: NCI Yeast Anticancer Drug Screen. Data for the sgs1 mgt1 strain (AID 161).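 Also: 0% = growth of cultures given vehicle only.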 Particulars: S. cerevisiae sgs1 mgt1 strain, active compounds read high. The method, boiled down:
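Inhibition of yeast growth, normalised to vehicle-treated controls, is reported for a strain bearing genetic alterations in DNA damage repair.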

Test [4] can be described thus: NCI Yeast Anticancer Drug Screen. Data for the cln2 rad14 strain (AID 165).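 Also: 0% = growth equal to vehicle treated cultures.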 Particulars: S. cerevisiae cln2 rad14 strain, active compounds read high. The method, boiled down: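 Test compounds were added to cln2 rad14 yeast cultures; inhibition of growth was then determined by comparison with vehicle treatment.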
Test [5] in a line: NCI Yeast Anticancer Drug Screen. Data for the bub3 strain (AID 167). The conditions noted are these: S. cerevisiae bub3 mutant strain, active compounds read high. The method, boiled down:
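Compounds were applied to a genetically altered yeast strain carrying a cell-cycle control defect. Growth inhibition was scored against vehicle-treated controls.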

Test [6] is described as follows: NCI Yeast Anticancer Drug Screen. Data for the mlh1 rad18 strain (AID 175). The conditions noted are these: S. cerevisiae mlh1 rad18 strain growth inhibition, active compounds read high. The method, boiled down:
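Inhibition values reflect reduced growth of mutant yeast versus vehicle-treated controls following compound exposure; the mutations affect DNA damage repair.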

The mark [7] stands for this setting: at 5.0 µM (retest, dose inferred, filed as 0.5).
[8] abbreviates: at 50.0 µM (retest, dose inferred, filed as 5.0).

About 79,000 compounds went through this panel and 15% of them were active in at least one assay; those are over-represented in the sample as a whole. Unmarked numbers belong to inactive results. The source made the active and inactive calls. Rule as the data show it: active = growth inhibition above about 70%; inactive = the rest.

For the compound `C/C(=N\NC(N)=S)C(CN1CCCCC1)C(C1=C(O)c2ccccc2OC1)c1ccccc1` (stereo unspecified), the growth inhibition is 10% in test [1] (setting [7]); 38% in test [1] (setting [8]); 64.7% in test [1] (at 50.0 µM); 6% in test [2] (setting [7]); 45% in test [2] (setting [8]); 63% in test [2] (at 50.0 µM). Also, the growth inhibition is 19% in test [3] (setting [7]); 67% in test [3] (setting [8]); 68.5% in test [3] (at 50.0 µM); 22% in test [4] (setting [7]); 62% in test [4] (setting [8]); 53.7% in test [4] (at 50.0 µM). Moreover, the growth inhibition in test [5] (setting [7]) was 32%; in test [5] (setting [8]), 70% (active); in test [5] (at 50.0 µM), 71.8% (active); in test [6] (setting [7]) it was 20%; in test [6] (setting [8]), 55%; in test [6] (at 50.0 µM), 67.5%.
As to `CN=c1ss/c(=N\C(=S)N(C)C)n1-c1ccccc1`, the growth inhibition in test [1] (setting [7]) is -10%; in test [1] (setting [8]), -10%; in test [1] (at 50.0 µM), -17.1%; in test [2] (setting [7]), -11%; in test [2] (setting [8]), 7%; in test [2] (at 50.0 µM), -7.45%. In addition, the growth inhibition was 13% in test [3] (setting [7]); -20% in test [3] (setting [8]); -18.6% in test [3] (at 50.0 µM); 8% in test [4] (setting [7]); 13% in test [4] (setting [8]); 4.45% in test [4] (at 50.0 µM). Moreover, the growth inhibition in test [5] (setting [7]) was 4%; in test [5] (setting [8]), 7%; in test [5] (at 50.0 µM) it was 42.5%; in test [6] (setting [7]) it was -20%; in test [6] (setting [8]), 3%; in test [6] (at 50.0 µM), -22.5%.
Regarding `CC1(c2ccc3ccccc3c2)C(C#N)(C#N)C1(C#N)C#N`, the growth inhibition was 87% (active) in test [1] (setting [7]); 92% (active) in test [1] (setting [8]); 91.4% (active) in test [1] (at 50.0 µM); 94% (active) in test [2] (setting [7]); 94% (active) in test [2] (setting [8]); 92% (active) in test [2] (at 50.0 µM). Moreover, the growth inhibition is 97% (active) in test [3] (setting [7]); 96% (active) in test [3] (setting [8]); 88% (active) in test [3] (at 50.0 µM); 62% in test [4] (setting [7]); 93% (active) in test [4] (setting [8]); 83.2% (active) in test [4] (at 50.0 µM). Also, the growth inhibition in test [5] (setting [7]) is 96% (active); in test [5] (setting [8]), 93% (active); in test [5] (at 50.0 µM), 91.2% (active); in test [6] (setting [7]), 97% (active); in test [6] (setting [8]), 93% (active); in test [6] (at 50.0 µM), 87.7% (active).
Regarding `Oc1ccc2ccccc2c1CNc1ccc2ccccc2c1`, the growth inhibition in test [1] (setting [7]) was 8%; in test [1] (setting [8]), 57%; in test [1] (at 50.0 µM), 95.9% (active); in test [2] (setting [7]) it was 10%; in test [2] (setting [8]) it was 15%; in test [2] (at 50.0 µM), 98.7% (active). Further, the growth inhibition in test [3] (setting [7]) was 11%; in test [3] (setting [8]), 69%; in test [3] (at 50.0 µM) it was 98.8% (active); in test [4] (setting [7]) it was -1%; in test [4] (setting [8]), 18%; in test [4] (at 50.0 µM), 97.8% (active). The growth inhibition was 0% in test [5] (setting [7]); 60% in test [5] (setting [8]); 95.4% (active) in test [5] (at 50.0 µM); 12% in test [6] (setting [7]); 67% in test [6] (setting [8]); 98.5% (active) in test [6] (at 50.0 µM).
Take `C/C=C(/CCC1NCCC2c3ccccc3NC12)[Si](C)(C)C` (stereo unspecified): the growth inhibition was 1% in test [1] (setting [7]); 8% in test [1] (setting [8]); 10.2% in test [1] (at 50.0 µM); -5% in test [2] (setting [7]); 8% in test [2] (setting [8]); 7.15% in test [2] (at 50.0 µM). Further, the growth inhibition is -2% in test [3] (setting [7]); 37% in test [3] (setting [8]); 59.6% in test [3] (at 50.0 µM); -5% in test [4] (setting [7]); 0% in test [4] (setting [8]); 0.15% in test [4] (at 50.0 µM). For the same compound, the growth inhibition is -3% in test [5] (setting [7]); 15% in test [5] (setting [8]); 5.6% in test [5] (at 50.0 µM); -4% in test [6] (setting [7]); 37% in test [6] (setting [8]); 44.5% in test [6] (at 50.0 µM).
With `CC(=O)OC1=CC2=CCC3C(CCC4(C)C(C(C)=O)CCC34)C2(C)CC1` (stereo unspecified), the growth inhibition is -12% in test [1] (setting [7]); 0% in test [1] (setting [8]); -5.65% in test [1] (at 50.0 µM); -6% in test [2] (setting [7]); 7% in test [2] (setting [8]); 10.9% in test [2] (at 50.0 µM). In addition, the growth inhibition is -6% in test [3] (setting [7]); 8% in test [3] (setting [8]); 7.35% in test [3] (at 50.0 µM); -6% in test [4] (setting [7]); -13% in test [4] (setting [8]); 39.8% in test [4] (at 50.0 µM). Besides, the growth inhibition in test [5] (setting [7]) is -11%; in test [5] (setting [8]) it was -14%; in test [5] (at 50.0 µM) it was -1.15%; in test [6] (setting [7]), -4%; in test [6] (setting [8]) it was -11%; in test [6] (at 50.0 µM), 11.3%.
For `CC(NC(=O)OCc1ccccc1)C(=O)NC(Cc1ccccc1)C(=O)OCc1ccccc1` (stereo unspecified), the growth inhibition was 1% in test [1] (setting [7]); 5% in test [1] (setting [8]); -17.6% in test [1] (at 50.0 µM); 37% in test [2] (setting [7]); 2% in test [2] (setting [8]); -5.05% in test [2] (at 50.0 µM). Also, the growth inhibition in test [3] (setting [7]) was -2%; in test [3] (setting [8]), -1%; in test [3] (at 50.0 µM), 22%; in test [4] (setting [7]), 5%; in test [4] (setting [8]) it was 2%; in test [4] (at 50.0 µM) it was 36.6%. Also, the growth inhibition in test [5] (setting [7]) is -3%; in test [5] (setting [8]) it was -7%; in test [5] (at 50.0 µM) it was -4.4%; in test [6] (setting [7]) it was 1%; in test [6] (setting [8]) it was 7%; in test [6] (at 50.0 µM), 6.45%.

Source of the values: PubChem BioAssay (NCI).
